Myeloid diff MLP – promotes myeloid progenitor differentiation. ER-HoxA9 myeloid progenitors, lysozyme-GFP differentiation, flow cytometry. calls only at 10 µM. 360,000 compounds, 1% hits. AID 624256;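 active = normalized GFP-positive differentiation at or above the plate's own cutoff, the solvent-only control mean plus 3 SD; inconclusive = no clear call, values can overlap the other calls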;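 note: cells exposed to compound for four days before flow analysis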
Granule exo inh – lytic granule exocytosis inhibition; inhibition, % at 10 µM; TALL-104 LAMP-1 surface exposure, flow cytometry; cells stimulated with thapsigargin and PMA; 360,000 compounds, 0.66% hits;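 active = inhibition above about 55%, limit read from the data; inconclusive = no clear call, values can overlap the other calls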
ABCB6 inh 2 – inhibitors of human ABC transporter ABCB6 | Q9NP58 | K562-ABCB6 porphyrin accumulation, flow cytometry, 1 h; hits give low values | 360,000 compounds, 0.19% hits | AID 602162 | fluorescence ratio to DMSO, % at 10 µM;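 active = fluorescence ratio to DMSO below 75%, the collection mean minus 3 SD; inconclusive = too few cells collected in the well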;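 note: signal is porphyrin accumulated inside mitochondria; 100% equals median channel fluorescence of DMSO control wells; lower ratio means ABCB6 inhibition with less porphyrin fluorescence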
* = called active by the depositor. Hits are enriched below; roughly 1.8% of the tested compounds scored in any of these assays.

Results for CC(C)N1CCCC(C)(C(=O)Nc2ccccc2)C1 (centres undefined) ?
Myeloid diff MLP: inactive; Granule exo inh: 0; ABCB6 inh 2: 102

What do the screens show for `Clc1cccc(Cc2c(-c3cccc(Cl)c3)nc3c4ccccc4ccn23)c1`?
Myeloid diff MLP: inactive; Granule exo inh: -5; ABCB6 inh 2: 90

Results for CN(C(=O)Cn1nc(C(=O)O)c2ccccc2c1=O)C1CCCCC1 ?
Myeloid diff MLP: inactive; Granule exo inh: 0; ABCB6 inh 2: 97

Results for CCN(CC)S(=O)(=O)c1cccc(N2CC(O)=C(c3ccccc3)C2=N)c1 ?
Myeloid diff MLP: inactive; Granule exo inh: -8; ABCB6 inh 2: 97

Results for CSc1ccccc1NC(=O)COc1ccccc1C ?
Myeloid diff MLP: active; Granule exo inh: -1; ABCB6 inh 2: 263

Results for CC(C)(C)CC(C)(C)N=C1Nc2ccccc2NC12C[C@H]1CCC(=O)N3CC[C@@H](C2)[C@@H]13 (some centres undefined) ?
Myeloid diff MLP: inactive; Granule exo inh: 2; ABCB6 inh 2: 99

What do the screens show for `O=C(NCC(=O)N(c1cccnc1)C(C(=O)NC1CCCCC1)c1cccnc1)c1ccco1` (centres undefined)?
Myeloid diff MLP: inactive; Granule exo inh: -2; ABCB6 inh 2: 93

Results for O=C(/C=C/c1ccc(-c2ccccc2[N+](=O)[O-])o1)c1ccc(F)cc1 ?
Myeloid diff MLP: inactive; Granule exo inh: 80*; ABCB6 inh 2: 101

How did CSc1cccc(N2CC(C(=O)N(Cc3nnc(-c4ccccc4Cl)o3)C3CC3)CC2=O)c1 (centres undefined) do in these assays?
Myeloid diff MLP: active; Granule exo inh: 5; ABCB6 inh 2: 96

What do the screens show for `CN(CCCn1ccc(NC(=O)OCc2ccccc2)nc1=O)Cc1ccco1`?
Myeloid diff MLP: inactive; Granule exo inh: 1; ABCB6 inh 2: 99

How did O=C(OC1CC2CC1[C@H]1CCCCN1C2=O)N1CCN(S(=O)(=O)c2ccccc2)CC1 (some centres undefined) do in these assays?
Myeloid diff MLP: inactive; Granule exo inh: -4; ABCB6 inh 2: 94

How did CN1c2ccccc2C(C)(C)C12C=Nc1c(cc(N3CCOCC3)c3ccccc13)O2 (centres undefined) do in these assays?
Myeloid diff MLP: inactive; Granule exo inh: 3; ABCB6 inh 2: 118

How did COc1ccc(S(=O)(=O)c2snnc2C)cc1 do in these assays?
Myeloid diff MLP: inactive; Granule exo inh: -2; ABCB6 inh 2: 145

What do the screens show for `Cc1cc(C)n(CC(O)Cn2c(C)c(C)c3ccccc32)n1` (centres undefined)?
Myeloid diff MLP: active; Granule exo inh: 0; ABCB6 inh 2: 389

Results for COC(=O)c1c(NC(=O)c2ccccc2F)sc(C(=O)N2CCOCC2)c1C ?
Myeloid diff MLP: inactive; Granule exo inh: 11; ABCB6 inh 2: 102

How did Cc1ccc(C)c2nc3sc(C(=O)N4CCCc5ccccc54)c(N)c3cc12 do in these assays?
Myeloid diff MLP: active; Granule exo inh: 5; ABCB6 inh 2: 639

What do the screens show for `CC1(C)Nc2ccccc2N(Cc2ccc([N+](=O)[O-])cc2)C1=O`?
Myeloid diff MLP: inactive; Granule exo inh: 0; ABCB6 inh 2: 108

What do the screens show for `N#CCC(=O)Nc1ccc(C(=O)NCC(c2ccco2)N2CCCCC2)cc1` (centres undefined)?
Myeloid diff MLP: active; Granule exo inh: 2; ABCB6 inh 2: 88

How did CN1\C(=C/C=C/C=C/C=[N+](C)C)C(C)(C)c2ccccc21 do in these assays?
Myeloid diff MLP: active; Granule exo inh: -20; ABCB6 inh 2: inactive

Results for CCCCCCSc1ccc(-c2nc3cnccn3c2NCCCC)cc1 ?
Myeloid diff MLP: active; Granule exo inh: 41; ABCB6 inh 2: 216

How did c1ccc(CNc2ncnc3c2cnn3-c2ccccc2)cc1 do in these assays?
Myeloid diff MLP: inconclusive; Granule exo inh: -5; ABCB6 inh 2: 94

What do the screens show for `CC(C)(C)C1CCC(C(=O)Nc2ccc(N3CCOCC3)cc2N2CCOCC2)CC1` (centres undefined)?
Myeloid diff MLP: inactive; Granule exo inh: 4; ABCB6 inh 2: 94

How did CC(C#N)Sc1ccc(S(=O)(=O)N2CCCC2)cn1 (centres undefined) do in these assays?
Myeloid diff MLP: inactive; Granule exo inh: 9; ABCB6 inh 2: 101

What do the screens show for `COc1ccc(S(=O)(=O)N2CC(C(=O)O)Oc3ccc(Cl)cc32)cc1` (centres undefined)?
Myeloid diff MLP: active; Granule exo inh: 1; ABCB6 inh 2: 285

What do the screens show for `C[C@@H]1CN([C@H](C)CO)C(=O)CCCn2nncc2CO[C@H]1CN(C)Cc1ccc(Cl)c(Cl)c1`?
Myeloid diff MLP: inactive; Granule exo inh: 14; ABCB6 inh 2: 97

Results for Cc1nnc(-c2cccc(Br)c2)c2cn(-c3ccccc3)nc12 ?
Myeloid diff MLP: active; Granule exo inh: -4; ABCB6 inh 2: 149

How did O=S(=O)(NCC1CCCN(Cc2ccccc2O)C1)c1cccc2cccnc12 (centres undefined) do in these assays?
Myeloid diff MLP: inactive; Granule exo inh: -1; ABCB6 inh 2: 98

How did Cc1cc(C)n(-c2cccc(F)n2)n1 do in these assays?
Myeloid diff MLP: inactive; Granule exo inh: 0; ABCB6 inh 2: 102

Results for Cc1nc(C)c(-c2csc(Nc3ccc(N)cc3)n2)s1 ?
Myeloid diff MLP: inactive; Granule exo inh: -6; ABCB6 inh 2: 96

How did COc1cccc(-c2cnc3c(NC=O)cc(-c4cc(OC)c(OC)c(OC)c4)cn23)c1 do in these assays?
Myeloid diff MLP: active; Granule exo inh: 3; ABCB6 inh 2: 94

Results for CCOc1ccccc1C1C(C#N)=C(N)SC(N)=C1C#N ?
Myeloid diff MLP: active; Granule exo inh: -2; ABCB6 inh 2: 243

What do the screens show for `OC(CCN1CC2CCC(CC2)C1)(Cc1ccccc1)c1ccco1` (centres undefined)?
Myeloid diff MLP: inactive; Granule exo inh: 30; ABCB6 inh 2: 96

What do the screens show for `Cn1cccc1C(=O)OCc1cc(-c2ccco2)on1`?
Myeloid diff MLP: inactive; Granule exo inh: 0; ABCB6 inh 2: 95

What do the screens show for `Cc1cccc2cc3c(nc12)-c1ccccc1C3=O`?
Myeloid diff MLP: inactive; Granule exo inh: -10; ABCB6 inh 2: 100

How did COc1ccc(CCNC(=O)c2cc(C3CC3)nc3c2cnn3C(C)C)cc1OC do in these assays?
Myeloid diff MLP: active; Granule exo inh: -3; ABCB6 inh 2: 88

How did O=C(O)/C=C/c1ccc([N+](=O)[O-])o1 do in these assays?
Myeloid diff MLP: inactive; Granule exo inh: 5; ABCB6 inh 2: 98

How did Cc1ccc2c(c1)N(C(=O)CCC(=O)NCc1cccnc1)CC(C)O2 (centres undefined) do in these assays?
Myeloid diff MLP: inactive; Granule exo inh: 0; ABCB6 inh 2: 96

How did CCCCCCc1cc2cc(S(=O)(=O)c3ccc(Cl)cc3)c(=O)oc2cc1O do in these assays?
Myeloid diff MLP: inactive; Granule exo inh: -5; ABCB6 inh 2: 101

How did COc1cc(-n2c(N)c(C(=O)NCc3ccco3)c3nc4ccccc4nc32)cc(OC)c1OC do in these assays?
Myeloid diff MLP: inactive; Granule exo inh: -12; ABCB6 inh 2: 96

Results for COc1ccc(Cn2cc3c(-c4ccc(F)cc4)nnc-3c3cc(OC)c(OC)cc32)cc1 ?
Myeloid diff MLP: active; Granule exo inh: 34; ABCB6 inh 2: 120

How did COCCn1c(SCC(=O)Nc2ccc(NC(=O)c3ccco3)c(OC)c2)nc2ccccc2c1=O do in these assays?
Granule exo inh: 94*; ABCB6 inh 2: 107

Screens: PubChem BioAssay, NMMLSC
